TRHR PAM: TRH receptor (human) allosteric enhancement; P34981; TRHR cells, fluo-8 calcium fluorescence, EC20 TRH enhancement; enhancement, % at 2 µM; 360,000 compounds, 0.66% hits; AID 493056; in the data active = enhancement above about 30%; also: 0% is about no effect
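TRHR-expressing cells loaded with fluo-8 calcium dye were read kinetically (ex 480/em 530) during compound addition, then stimulated with an EC20 of TRH (10 nM final). Enhancement of the Gq-mediated intracellular calcium response was scored.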
D1 ag: agonists of human D1 dopamine receptor | P21728 | HEK293 T-REx D1 cells, calcium flux, agonist mode | activation, % at 2 µM | 360,000 compounds, 1% hits | AID 504660; also: 0% is about no effect
Target sequence (P21728 whole entry, looked up): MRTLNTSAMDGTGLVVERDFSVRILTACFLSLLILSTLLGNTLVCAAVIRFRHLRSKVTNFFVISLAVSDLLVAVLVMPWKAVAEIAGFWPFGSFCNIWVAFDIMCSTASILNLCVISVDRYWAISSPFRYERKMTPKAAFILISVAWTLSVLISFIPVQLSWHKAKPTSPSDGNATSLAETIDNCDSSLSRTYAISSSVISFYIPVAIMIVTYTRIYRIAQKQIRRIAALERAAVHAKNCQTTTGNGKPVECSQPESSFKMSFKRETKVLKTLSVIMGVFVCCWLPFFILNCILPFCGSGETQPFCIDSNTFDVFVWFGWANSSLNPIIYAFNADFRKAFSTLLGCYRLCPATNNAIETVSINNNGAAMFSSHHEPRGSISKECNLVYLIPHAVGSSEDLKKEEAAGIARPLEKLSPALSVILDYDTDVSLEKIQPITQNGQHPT
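Agonism was scored from calcium flux recorded over 180 s (1 read/s) after pintool compound addition, following a 10-cycle baseline. Cells were inducible force-coupled HEK293 TREx D1, plated overnight at 30 C and loaded with no-wash calcium dye.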
D1 PAM: potentiators of human D1 dopamine receptor; HEK293 TREx D1 cells, calcium flux, dopamine EC20 potentiation; potentiation, % at 10 µM; 360,000 compounds, 0.036% hits; in the data active = potentiation above about 30%; also: 0% is about no effect
TRHR ag: agonists of human TRH receptor; P34981; TRHR cells, calcium flux fluo-8, FDSS agonist mode; activation, % at 2 µM; 360,000 compounds, 0.18% hits; AID 493084; also: 0% is about no effect
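Steps: seed TRHR cells overnight; add fluo-8 no-wash Ca dye, RT 30 min–1.5 h; record 10 s baseline; pin-transfer compounds; monitor fluorescence 1 cycle/s for the agonist window. Calcium increases flag candidate agonists.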
D1 antagonist: human D1 dopamine receptor antagonism; AID 504652; HEK293 TREx D1 cells, calcium flux, dopamine EC80; stronger effect = lower value; P21728; activity change, negative = inhibition, % at 10 µM; 360,000 compounds, 3.2% hits; in the data active = activity change below about -30%; also: % is scaled to controls: 0 for no effect and ±100 for the full control effect
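After overnight tetracycline induction at 30 C, force-coupled D1 HEK293 cells took up a no-wash calcium dye at room temperature. Compounds were added and monitored 180 s, and the response to EC80 dopamine was then recorded.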
The depositor's hits bear a star; nt = no result shown; ! = repeats disagree. Most compounds without a hit are left out; they make up all but 4.7% or so of the library. Rule as the data show it, unless noted: active = activation above about 30%; inactive = the rest.

SMILES	TRHR PAM	D1 ag	D1 PAM	TRHR ag	D1 antagonist
CC(C)c1ccc(NC(=O)CCCN2C(=O)NC(C)(C)C2=O)cc1	4	0	-4	0	-53*
Cc1noc(NS(=O)(=O)c2ccc(NC(=O)Nc3ccc(Cl)c(Cl)c3)cc2)c1C	4	33*	-13	1	-47*
N#CC(C#N)=C/C=C(\Nc1ccc(Cl)cc1)c1ccc(Cl)cc1	-1	79*	-10	22	-28
CC(C)Sc1nc2c(c(=O)n1C)SC(C)C2 (stereo not given)	-9	2	-10	-1	-32*
O=C1CCc2cc(S(=O)(=O)Nc3ccc(F)cc3)ccc2N1	-5	4	-2	0	-23
O=C1C(=C(c2ccccc2)c2ccccc2)Nc2ccccc21	-12	36*	-12	0	-7
O=C(c1ccc2c(c1)OCCO2)N1CCN(Cc2ccccc2)CC1	-12	3	-10	1	-24
Cc1cccc(N2CCN(C(=O)c3cc4c(=O)n(C)c5ccccc5c4s3)CC2)c1C	1	3	0	1	3
COC(=O)c1cc(C(=O)OCC(=O)N(C)c2ccccc2)cc([N+](=O)[O-])c1	-1	4	-9	-1	5
Cc1cccc(-c2nnc(NC(=O)c3cccs3)s2)c1	-2	1	0	1	-41*
CCCOc1ccc(NC(=O)CC2C(=O)N(CC)C(=S)N2CCCN2CCN(Cc3ccccc3)CC2)cc1 (stereo not given)	3	13	-7	0	-34*
CC(=O)NC(c1ccco1)c1cc(Br)c2cccnc2c1O (stereo not given)	-6	8	0	0	2
COc1ccc(N(C(=O)c2ccco2)S(=O)(=O)c2cccs2)cc1	-1	1	-4	-1	0
CCCNC(=S)N1CCC(C(=O)c2ccc3c(c2)OCCO3)CC1	-5	15	-9	0	-34*
COCCCNC(=O)CCc1c(C)nc2nc(-c3cc(OC)cc(OC)c3)nn2c1C	22	1	-2	0	-31*
OCC1(Cc2ccccc2)CCN(Cc2cnc(-c3cccc4ccccc34)nc2)CC1	16	5	-7	-2	-24
Fc1ccc([C@@H]2CCNC[C@H]2COc2ccc3c(c2)OCO3)cc1	0	59*	0	2	-37*
CC(C)(C)c1ccc(OCCC(=O)NNC(=O)c2ccncc2)cc1	-7	8	5	1	13
CC(=O)c1cccc(N(CC(=O)Nc2ccccc2C(=O)N2CCCC2)S(C)(=O)=O)c1	55*	5	-1	0	-9
CNc1snc(C)c1C(=O)OC(C)C(=O)Nc1ccccc1 (stereo not given)	8	9	-6	0	-32*
COc1ccc(CCN(C)C2CCCN(S(=O)(=O)c3ccc(C)cc3)C2)cc1OC (stereo not given)	-1	-3	-9	0	-37*
COc1ccc(CCNC(=O)Cn2c(-c3cccs3)cc3cc(F)ccc32)cc1OC	-6	4	-4	-1	-17
COc1cccc(CNCCCSc2nnnn2C)c1	1	8	0	0	2
CN(CC(=O)Nc1cccc(F)c1)C(=O)c1ccc(-c2cccc(C(F)(F)F)c2)o1	9	4	0	0	6
CCN(c1ccccc1)S(=O)(=O)c1ccc(C(=O)Nc2nnc(-c3ccco3)o2)cc1	9	6	-3	-1	-7
SMILES	TRHR PAM	D1 ag	D1 PAM	TRHR ag	D1 antagonist
O=C(Nc1ccc(Cl)c(-c2nc3ccccc3o2)c1)c1cccc2c(Cl)cccc12	14	0	-4	0	5
S=C(NCc1ccccc1)Nc1ccncc1	1	8	-17	0	-56*
Cc1cc(C)c(NC(=O)c2cc(=O)c3ccccc3o2)c(C)c1	13	1	-3	0	22
CCN(C(=O)C1CC1)C1CCS(=O)(=O)C1 (stereo not given)	3	3	6	0	-6
Cc1ccc(N2CCN(c3c(CN4CCCC4)c(=O)oc4ccccc34)CC2)c(C)c1	8	2	5	0	9
CC1CCN(C(=O)CSc2nc(-c3ccc(C(C)C)cc3)no2)CC1	2	17	-1	2	2
O=C(CCc1ccccc1)NCC1(c2ccccc2)CCCC1	2	3	3	0	4
O=C(C1=C[C@@H](c2csc3ccccc23)C[C@@H](OCc2ccc(CO)cc2)O1)N1CCN(Cc2ccccc2)CC1	31*	7	-4	1	-7
CC1CCCC/C1=N\Nc1ccc(S(N)(=O)=O)cc1[N+](=O)[O-] (stereo not given)	1	6	-3	0	-30*
COc1cccc(-c2c(C(=O)N/N=C/c3ccsc3)nnn2-c2nonc2N)c1	2	163*	15	0	29
Cc1ccc(S(=O)(=O)c2cn(CC(=O)Nc3cccc(C)c3)c3cc4c(cc3c2=O)OCO4)cc1	-3	4	-3	2	-5
CN(C)CCCNC(=O)C(=O)Nc1ccc2c(c1)N(S(=O)(=O)c1cccs1)CCC2	29	5	-5	0	7
CN(C)c1nc(C#N)nc(N(C)C)n1	33*	-2	-4	0	-2
OCCCN=c1cc(-c2ccccc2)oc2ccc(Cl)cc12	1	1	-7	0	-27
Cc1ccc(C(=O)OCC(=O)c2c[nH]c3ccccc23)cc1	3	3	-4	0	-1
COc1ccc(-c2cc3ccc(O)cc3oc2=O)cc1OC	31*	17	-5	-1	7
Cc1ccccc1NC1=C(Cl)C(=O)OC1OC(=O)c1ccccc1C (stereo not given)	-8	1	-1	0	-22
Cc1nccc(-c2cc(-c3ccc(Cl)cc3Cl)no2)n1	33*	1	-5	0	-14
COc1cc(CNC2CCC(C)C2)cc(OC)c1 (stereo not given)	-1	1	0	1	-48*
COc1ccc(-c2cc(C(=O)Nc3cc(OC)cc(C(=O)Nc4cccc(C(F)(F)F)c4)c3)[nH]n2)cc1	-5	10	-4	1	-31*
CC1Cc2cc(S(=O)(=O)N(Cc3ccccc3)C(C)C)ccc2N1C(=O)C1CCC1 (stereo not given)	-3	4	-2	2	6
Cc1cc2oc(C(=O)NCc3ccncc3)c(C)c2cc1C	30	0	-2	0	-36*
Cc1ccc(NC(=O)CCCc2ccccc2)c([N+](=O)[O-])c1	-4	2	0	-1	-48*
COc1cc(C2CC(=O)NC3=C2C(=O)CC(C)(C)C3)cc(OC)c1O (stereo not given)	-1	1	-1	0	-11
